Experimental data published in PubChem BioAssay (Tox21).
Several values for one entry are separate records, joined by “and”; a condition that tells them apart may be missing. Identical values can stand only once. Records with an inconclusive call do not appear. Entries that show only a call come without a potency. Some structures have more than one record in an assay (separate samples or runs), and their calls can disagree. Activity calls are given as the source filed them. Unless noted, calls follow the shape of the dose curve; as a rule, active = well fitted curve in the direction sought with a large enough effect in the repeat runs; inconclusive = weak or mixed curves; inactive = no such curve, though single readings can be large; an effect the other way counts as inactive or inconclusive.

Key:
[1] = qHTS assay to identify small molecule antagonists of the estrogen receptor alpha (ER-alpha) signaling pathway using the BG1 cell line in the presence of 0.1 nM 17-beta-estradiol - cell viability counter screen (AID 1259241); also: nearly all actives have a fitted effect of over 40% in size; also: potency is read from the fitted curve at half-maximal effect
Procedure, shortened: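 VM7Luc4E2 cells (endogenous full-length ER-alpha, 4xERE-luciferase), cultured 5 days in charcoal-stripped serum, exposed to compounds with 0.1 nM 17beta-estradiol (final) for 22 hr at 37C. Viability read in same wells as live-cell protease fluorescence after 30 min.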

[2] = qHTS assay to identify small molecule antagonists of the androgen receptor (AR) signaling pathway using the MDA cell line in the presence of 0.5 nM R1881 - cell viability counter screen (AID 1259242); also: nearly all actives have a fitted effect of over 45% in size; also: potency is read from the fitted curve at half-maximal effect
Procedure, shortened: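 Steps: plate MDA-kb2 cells, rest 5 hr at 37C without CO2; pin in compounds in DMSO; add R1881 to 0.5 nM final; incubate 16 hr; add CellTiter-Fluor, 30 min; read fluorescence.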

[3] = molecular target: Estrogen receptor (Homo sapiens) (UniProt P03372); test: qHTS assay to identify small molecule antagonists of the estrogen receptor alpha (ER-alpha) signaling pathway using the BG1 cell line in the presence of 0.1 nM 17-beta-estradiol (AID 1259244); also: nearly all actives have a fitted effect of over 50% in size; also: potency is read from the fitted curve at half-maximal effect
Procedure, shortened: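 Antagonist mode: compounds in DMSO are pinned onto VM7Luc4E2 reporter cells, 0.1 nM final 17beta-estradiol is added, and after 22 h at 37C luciferase luminescence is measured with ONE-Glo.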

[4] = qHTS assay to identify small molecule phospholipidosis (PLD) inducers (AID 1259344; active = well fitted curve in the direction sought with a large enough effect; an effect the other way counts as inactive or inconclusive)
Procedure, shortened: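 Accumulated phospholipid, stained red by LipidTOX during 24 h compound treatment of HepG2 cells at 37 C, is quantified from images as pit number and intensity, normalised per cell using Hoechst-stained nuclei.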

[5] = qHTS assay to identify small molecule HDAC inhibitors (AID 1259364);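 also: wild-type HCT-116 cells with endogenous class I/II HDAC activity; top concentration of the series differs between compounds; nearly all actives have a fitted effect of over 45% in size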
Procedure, shortened: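 Cells (HCT-116, wild type) are seeded at 1,500 per well, incubated overnight, treated with compound in DMSO for 2 hr, then developed with HDAC-Glo I/II reagent for 30 min at room temperature.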

[6] = qHTS assay to identify small molecule HDAC inhibitors - cell viability counter screen (AID 1259365); also: series mostly up to about 92 µM; nearly all actives have a fitted effect of over 50% in size
Procedure, shortened: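 Wild-type HCT-116 cells, 1,500/well, cultured overnight, then compound-treated 2 h at 37 C. Viability measured as ATP luminescence with CellTiter-Glo after 30 min at room temperature.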

[7] = qHTS assay to identify small molecule agonists of the sonic hedgehog signaling (Shh) pathway - cell viability counter screen (AID 1259366); also: nearly all actives have a fitted effect of over 50% in size; also: potency is read from the fitted curve at half-maximal effect
Procedure, shortened: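 NIH/3T3-derived Gli1-Luc reporter cells, 2,000 per well, received compound after 4 h and were treated about 23 h at 37C. Viability measured in the same wells by CellTiter-Fluor fluorescence after 1 h.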

[8] = qHTS assay to identify small molecule antagonists of the sonic hedgehog signaling (Shh) pathway - cell viability counter screen (AID 1259367); also: nearly all actives have a fitted effect of over 55% in size; also: potency is read from the fitted curve at half-maximal effect
Procedure, shortened: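 CellTiter-Fluor signal in conditioned medium-stimulated 3T3 Gli1-Luc cells, 23 hr compound exposure, 37C.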

[9] = qHTS assay to identify small molecule agonists of the sonic hedgehog signaling (Shh) pathway (AID 1259368; calls by dose curve;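 also: NIH/3T3-derived 3T3Gli1-Luc cells carrying a stable Gli1-driven firefly luciferase reporter; series mostly up to about 92 µM; nearly all actives have a fitted effect of over 15% in size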)
Procedure, shortened: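 Cells of a mouse NIH/3T3 clone stably expressing luciferase under the Gli1 transcriptional response element are exposed to test chemicals for 24 hr at 37 C. Pathway activation is detected as a rise in luminescence.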

[10] = qHTS assay to identify small molecule antagonists of the sonic hedgehog signaling (Shh) pathway (AID 1259369; calls by dose curve; also: nearly all actives have a fitted effect of over 45% in size; also: potency is read from the fitted curve at half-maximal effect)
Procedure, shortened: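 Cells are plated and held 4hr at 37 C, compounds (DMSO) are pinned in, conditioned medium is added to stimulate the pathway, and after 24hr luciferase reagent is added for 30min before luminescence is read.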

[11] = molecular target: Estrogen receptor beta (Homo sapiens) (UniProt Q92731); test: qHTS assay to identify small molecule agonists of the estrogen receptor beta (ER-beta) signaling pathway (AID 1259377; active = well fitted activation curve with a large enough effect in the signal ratio in the repeat runs, not every such curve was filed as active; the % refers to the signal ratio)
Procedure, shortened: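 ER-beta-UAS-bla HEK293T cells in medium with 2% charcoal-stripped FBS were exposed to compounds for 16 h at 37C. Beta-lactamase reporter activity was read as fluorescence after 2 h with LiveBLAzer B/G FRET substrate at room temperature.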

[12] = qHTS assay to identify small molecule agonists of the androgen receptor (AR) signaling pathway in the presence of an antagonist - cell viability counter screen (AID 1259379); also: nearly all actives have a fitted effect of over 25% in size; also: potency is read from the fitted curve at half-maximal effect
Procedure, shortened: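 Cytotoxicity is assessed by CellTiter-Fluor in MDA-kb2 cells carrying an MMTV-driven luciferase reporter. Cells receive 3.0uM nilutamide plus compounds at 15 concentrations and incubate 16 hr at 37C without CO2 before fluorescence reading.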

[13] = qHTS assay to identify small molecule agonists of the estrogen receptor beta (ER-beta) signaling pathway - cell viability counter screen (AID 1259380); also: nearly all actives have a fitted effect of over 30% in size
Procedure, shortened: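 Cytotoxicity is measured in parallel with the reporter screen: after 16 hr compound exposure at 37C and a 2 hr LiveBLAzer step, CellTiter-Glo is added to the same ER-beta-UAS-bla HEK293T wells and luminescence read after 30 min.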

[14] = qHTS assay to identify small molecule antagonists of the estrogen receptor beta (ER-beta) signaling pathway - cell viability counter screen (AID 1259382);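 also: HEK293T cells carrying ER-beta-UAS-bla reporter stimulated with estradiol; series mostly up to about 92 µM; nearly all actives have a fitted effect of over 55% in size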
Procedure, shortened: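 Cytotoxicity counter screen multiplexed with the beta-lactamase antagonist assay: GripTite HEK293T ER-beta-bla cells were treated 16 hr with test chemicals in the presence of 1nM 17-beta-estradiol, and viability was measured by CellTiter-Glo.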

[15] = molecular target: Estrogen receptor (Homo sapiens) (UniProt P03372); test: qHTS assay to identify small molecule agonists of the estrogen receptor alpha (ER-alpha) signaling pathway in the presence of an antagonist (AID 1259383; calls by dose curve; also: nearly all actives have a fitted effect of over 15% in size; also: potency is read from the fitted curve at half-maximal effect; as to activation: top concentration of the series differs between compounds)
Procedure, shortened: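 Agonist-mode confirmation in the presence of the ER antagonist ICI-182,780 at 10.0nM final. Breast-derived VM7Luc4E2 reporter cells were exposed to compounds for 22hr, and ERE-driven luciferase was quantified by luminescence.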

[16] = qHTS assay to identify small molecule agonists or antagonists of the thyroid stimulating hormone receptor (TSHR) signaling pathway - wild type cell line counter screen (AID 1259384; calls by dose curve)
Procedure, shortened: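 Counter screen in untransfected Hek293: compounds (15-point titration, triplicate) plus phosphodiesterase inhibitor Ro20-1724 added after 18 h plating; 30 min RT. Intracellular cAMP via competitive d2/cryptate immunoassay, 1 h incubation.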

[17] = molecular target: Thyrotropin receptor (Homo sapiens) (UniProt P16473); test: qHTS assay to identify small molecule antagonists of the thyroid stimulating hormone receptor (TSHR) signaling pathway (AID 1259385; calls by dose curve; also: nearly all actives have a fitted effect of over 20% in size)
Procedure, shortened: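 Antagonist mode: compound-treated TSHR-expressing HEK293 cells were stimulated with 1.5 ng/mL TSH (final) in presence of Ro20-1724 for 30 min at RT. HTRF cAMP detection after 1 h; each compound tested at 15 concentrations, triplicate.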

[18] = molecular target: Androgen receptor (Homo sapiens) (UniProt P10275); test: qHTS assay to identify small molecule antagonists of the androgen receptor (AR) signaling pathway using the MDA cell line in the presence of 0.5 nM R1881 (AID 1259243); also: nearly all actives have a fitted effect of over 50% in size; also: potency is read from the fitted curve at half-maximal effect
Procedure, shortened: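 Stably transfected MDA-kb2 cells express luciferase from an MMTV promoter bearing both AR and GR response elements. Compounds plus 0.5 nM R1881 (final) were incubated 16 hr at 37C without CO2, then luminescence measured.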

[19] = molecular target: Androgen receptor (Homo sapiens) (UniProt P10275); test: qHTS assay to identify small molecule agonists of the androgen receptor (AR) signaling pathway in the presence of an antagonist (AID 1259381; calls by dose curve; also: nearly all actives have a fitted effect of over 15% in size)
Procedure, shortened: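 Agonist-mode confirmation screen: human MDA-kb2 cells stably expressing luciferase under an MMTV promoter bearing AR and GR response elements, co-treated with 3.0uM nilutamide (final). Luminescence measured after 16hr compound incubation.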

[20] = qHTS assay to identify small molecule agonists of the estrogen receptor alpha (ER-alpha) signaling pathway in the presence of an antagonist - cell viability counter screen (AID 1259386); also: nearly all actives have a fitted effect of over 30% in size; also: potency is read from the fitted curve at half-maximal effect
Procedure, shortened: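 Cytotoxicity was measured in parallel with the ERE-luciferase agonist screen, in the same wells. The cells were VM7Luc4E2, which endogenously express ER-alpha, and treatment was with compounds plus 10.0nM ICI-182,780 for 22hr.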

Sequence of Estrogen receptor (Homo sapiens) (P03372 whole entry, looked up): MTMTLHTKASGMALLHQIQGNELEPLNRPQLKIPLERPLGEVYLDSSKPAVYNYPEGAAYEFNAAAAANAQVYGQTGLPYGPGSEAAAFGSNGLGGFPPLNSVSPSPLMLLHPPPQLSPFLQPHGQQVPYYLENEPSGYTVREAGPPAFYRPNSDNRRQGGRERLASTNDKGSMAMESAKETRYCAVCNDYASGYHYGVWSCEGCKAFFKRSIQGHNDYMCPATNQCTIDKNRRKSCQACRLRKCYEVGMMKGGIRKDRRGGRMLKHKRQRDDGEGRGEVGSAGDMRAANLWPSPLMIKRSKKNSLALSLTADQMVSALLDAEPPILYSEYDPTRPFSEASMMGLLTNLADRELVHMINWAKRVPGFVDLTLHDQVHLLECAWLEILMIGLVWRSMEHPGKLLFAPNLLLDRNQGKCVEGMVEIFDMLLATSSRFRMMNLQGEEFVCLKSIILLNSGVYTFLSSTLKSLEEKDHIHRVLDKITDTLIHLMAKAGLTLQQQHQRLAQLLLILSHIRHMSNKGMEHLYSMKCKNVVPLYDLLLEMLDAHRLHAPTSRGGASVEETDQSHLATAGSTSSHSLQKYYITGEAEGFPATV
Sequence of Thyrotropin receptor (Homo sapiens) (P16473 whole entry, looked up): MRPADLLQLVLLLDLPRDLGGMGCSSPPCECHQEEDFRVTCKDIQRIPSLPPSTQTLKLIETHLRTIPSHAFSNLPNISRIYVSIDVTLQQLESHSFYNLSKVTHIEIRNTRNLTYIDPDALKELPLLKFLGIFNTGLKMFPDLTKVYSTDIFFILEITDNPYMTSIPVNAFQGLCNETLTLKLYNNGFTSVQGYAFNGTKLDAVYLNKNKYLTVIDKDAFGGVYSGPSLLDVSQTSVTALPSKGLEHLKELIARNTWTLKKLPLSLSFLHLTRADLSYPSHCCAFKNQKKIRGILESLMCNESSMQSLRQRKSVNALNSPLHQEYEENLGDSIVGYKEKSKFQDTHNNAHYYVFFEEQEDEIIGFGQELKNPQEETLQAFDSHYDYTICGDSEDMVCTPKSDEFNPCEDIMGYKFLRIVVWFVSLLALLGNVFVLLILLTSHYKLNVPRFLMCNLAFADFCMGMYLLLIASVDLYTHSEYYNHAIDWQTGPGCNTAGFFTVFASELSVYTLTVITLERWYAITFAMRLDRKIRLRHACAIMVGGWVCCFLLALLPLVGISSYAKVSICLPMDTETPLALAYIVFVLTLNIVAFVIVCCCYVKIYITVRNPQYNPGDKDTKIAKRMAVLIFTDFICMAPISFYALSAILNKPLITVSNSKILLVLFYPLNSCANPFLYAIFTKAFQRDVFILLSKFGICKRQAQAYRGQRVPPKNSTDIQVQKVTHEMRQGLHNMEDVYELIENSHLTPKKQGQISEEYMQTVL
Sequence of Androgen receptor (Homo sapiens) (P10275 whole entry, looked up): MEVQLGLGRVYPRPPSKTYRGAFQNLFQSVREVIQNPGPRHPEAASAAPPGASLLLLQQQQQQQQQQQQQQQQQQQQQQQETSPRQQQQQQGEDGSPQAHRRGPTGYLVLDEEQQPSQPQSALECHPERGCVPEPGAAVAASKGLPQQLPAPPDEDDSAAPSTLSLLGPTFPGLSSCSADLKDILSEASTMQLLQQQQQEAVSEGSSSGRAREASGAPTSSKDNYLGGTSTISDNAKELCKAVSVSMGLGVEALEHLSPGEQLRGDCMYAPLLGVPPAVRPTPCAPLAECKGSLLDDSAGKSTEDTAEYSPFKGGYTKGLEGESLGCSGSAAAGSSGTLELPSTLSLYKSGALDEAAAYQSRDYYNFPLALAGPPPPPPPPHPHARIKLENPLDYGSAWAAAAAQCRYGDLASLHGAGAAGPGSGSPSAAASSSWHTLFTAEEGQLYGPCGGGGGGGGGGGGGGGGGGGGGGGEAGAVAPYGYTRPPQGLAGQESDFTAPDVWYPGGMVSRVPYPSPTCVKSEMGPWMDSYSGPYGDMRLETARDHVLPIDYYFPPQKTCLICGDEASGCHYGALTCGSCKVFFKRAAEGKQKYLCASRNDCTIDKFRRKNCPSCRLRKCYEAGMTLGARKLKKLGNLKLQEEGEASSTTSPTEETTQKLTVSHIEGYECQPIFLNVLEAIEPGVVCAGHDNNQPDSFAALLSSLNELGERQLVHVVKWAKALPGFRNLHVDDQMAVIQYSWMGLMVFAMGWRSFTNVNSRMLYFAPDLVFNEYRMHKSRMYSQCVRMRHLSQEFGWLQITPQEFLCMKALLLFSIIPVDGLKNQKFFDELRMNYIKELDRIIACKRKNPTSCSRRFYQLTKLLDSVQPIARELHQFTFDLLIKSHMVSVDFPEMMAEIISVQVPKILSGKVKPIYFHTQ
Sequence of Estrogen receptor beta (Homo sapiens) (Q92731 whole entry, looked up): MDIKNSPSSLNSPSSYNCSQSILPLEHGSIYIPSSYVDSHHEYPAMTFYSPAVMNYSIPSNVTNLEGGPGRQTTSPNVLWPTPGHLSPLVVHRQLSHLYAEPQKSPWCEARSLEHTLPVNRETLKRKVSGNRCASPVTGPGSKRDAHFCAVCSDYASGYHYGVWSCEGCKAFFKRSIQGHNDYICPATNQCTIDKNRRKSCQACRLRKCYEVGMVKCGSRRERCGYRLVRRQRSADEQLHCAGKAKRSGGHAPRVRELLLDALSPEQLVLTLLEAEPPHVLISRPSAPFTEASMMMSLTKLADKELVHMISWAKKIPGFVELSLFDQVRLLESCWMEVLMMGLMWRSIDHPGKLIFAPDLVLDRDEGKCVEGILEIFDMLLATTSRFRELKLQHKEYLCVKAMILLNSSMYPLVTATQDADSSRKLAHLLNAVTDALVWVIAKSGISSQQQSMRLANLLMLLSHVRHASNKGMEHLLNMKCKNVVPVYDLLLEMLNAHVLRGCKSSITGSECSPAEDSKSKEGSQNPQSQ

| SMILES | Potency [1] | Potency [2] | Potency [3] | Potency [4] | Potency [5] | Potency [6] | Potency [7] | Potency [8] | outcome [9] | Potency [10] | Potency [11] | Potency [12] | Potency [13] | Potency [14] | Potency [15] | Potency [16] | Potency [17] | Potency [18] | Potency [19] | Potency [20] |
| --- | --- | --- | --- | --- | --- | --- | --- | --- | --- | --- | --- | --- | --- | --- | --- | --- | --- | --- | --- | --- |
| COc1ccc(C(Cl)=C(c2ccc(OC)cc2)c2ccc(OC)cc2)cc1 | inactive | inactive | 2.72 µM (active) and 7.7 µM (active) and 2.11 µM (active) | inactive | inactive | inactive | inactive | inactive | inactive | inactive | inactive | inactive | inactive | inactive | 15.3 µM (active) and 8.41 µM (active) | – | – | – | – | – |
| CCCc1cc(=O)[nH]c(=S)[nH]1 | inactive | inactive | inactive | inactive | inactive | inactive | inactive | inactive | inactive | inactive | – | inactive | inactive | inactive | inactive | inactive | inactive | – | – | – |
| CCCCC1(COC(=O)CCC(=O)O)C(=O)N(c2ccccc2)N(c2ccccc2)C1=O | inactive | inactive | inactive | inactive | – | – | inactive | inactive | inactive | inactive | – | inactive | inactive | inactive | inactive | inactive | inactive | inactive | inactive | – |
| O=S1(=O)OC(c2ccc(O)cc2)(c2ccc(O)cc2)c2ccccc21 | 30.6 µM (active) and 21.7 µM (active) and 8.41 µM (active) | 27.3 µM (active) and 19.3 µM (active) and 10.6 µM (active) | 61.1 µM (active) and inactive | inactive | inactive | inactive | 27.3 µM (active) and 11.9 µM (active) | 21.7 µM (active) and 24.3 µM (active) and 11.9 µM (active) | inactive | 27.3 µM (active) and inactive | inactive | 30.6 µM (active) and 19.3 µM (active) and 10.6 µM (active) | inactive | inactive | inactive | – | – | – | – | 19.3 µM (active) and 17.2 µM (active) and 13.3 µM (active) |
| CN(C)C(=O)Nc1ccc(Cl)c(Cl)c1 | inactive | inactive | inactive | inactive | inactive | inactive | inactive | inactive | inactive | inactive | – | inactive | inactive | inactive | inactive | inactive | inactive | 30.5 µM (active) and 27.3 µM (active) and 23.7 µM (active) | inactive | inactive |
| Cc1c(C(=O)O)c(O)cc2c1C(=O)c1c(O)c([C@@H]3O[C@H](CO)[C@@H](O)[C@H](O)[C@H]3O)c(O)c(O)c1C2=O | 33.5 µM (active) and 21.7 µM (active) | 37.6 µM (active) and 27.3 µM (active) | inactive | inactive | inactive | – | 26.6 µM (active) and 27.3 µM (active) | 29.9 µM (active) and 27.3 µM (active) | inactive | inactive | inactive | 18.9 µM (active) and 15.4 µM (active) | inactive | inactive | inactive | – | – | – | – | 26.6 µM (active) and 15.4 µM (active) and 13.3 µM (active) |
